# From article PMC7862700, “An all-to-all approach to the identification of sequence-specific readers for epigenetic DNA modifications on cytosine”
# Legend:
# Assay in all cases: DAPPL (digital affinity profiling via proximity ligation, sequencing); 10 mM Tris-HCl pH 7.5, 50 mM NaCl, 1 mM DTT, 4% glycerol, room temperature, 30 min; GST-TFs on glutathione beads, 16-mer random dsDNA library, 0.1% formaldehyde crosslink after washing; high values mean tight binding
# FLI1 = biological target: T1, FLI1 (Homo sapiens, UniProt Q01543 1-452); conditions: protein: recombinant; tags: N-terminal GST; dsDNA, one strand shown
# T1 sequence: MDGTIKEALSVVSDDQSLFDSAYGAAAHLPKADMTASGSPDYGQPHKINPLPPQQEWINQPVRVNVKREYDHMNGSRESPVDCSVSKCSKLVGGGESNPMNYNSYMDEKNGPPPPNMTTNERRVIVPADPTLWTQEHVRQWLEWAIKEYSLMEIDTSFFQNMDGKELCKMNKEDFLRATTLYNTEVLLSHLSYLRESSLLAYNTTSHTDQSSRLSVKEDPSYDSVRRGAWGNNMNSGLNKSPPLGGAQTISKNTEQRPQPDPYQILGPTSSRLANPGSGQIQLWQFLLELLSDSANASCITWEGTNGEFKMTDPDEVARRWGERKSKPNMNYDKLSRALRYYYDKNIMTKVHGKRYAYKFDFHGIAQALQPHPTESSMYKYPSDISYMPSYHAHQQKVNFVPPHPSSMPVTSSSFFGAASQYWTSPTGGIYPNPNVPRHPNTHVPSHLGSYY
# Summary of the method: (§1)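 The binding signal reported is, for every hexamer, its read frequency for a factor over its read frequency for the tag-only sample. Reads came from pools of yeast-expressed, GST-fused human transcription factors on glutathione beads, barcoded with DNA and mixed with that sample, which were incubated with 200 nmole of a random double-stranded 16-mer DNA library in Tris/NaCl/DTT/glycerol buffer at room temperature for 30 min. After washing, the pools were crosslinked with 0.1% formaldehyde, proximity-ligated with BsaI/T4 ligase for 1 h at 37 °C, PCR-amplified and sequenced on an Illumina NextSeq500.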
# ELK1 = biological target: T2, ELK1 (Homo sapiens, UniProt P19419 1-428); conditions: protein: recombinant; tags: N-terminal GST; dsDNA, one strand shown
# T2 sequence: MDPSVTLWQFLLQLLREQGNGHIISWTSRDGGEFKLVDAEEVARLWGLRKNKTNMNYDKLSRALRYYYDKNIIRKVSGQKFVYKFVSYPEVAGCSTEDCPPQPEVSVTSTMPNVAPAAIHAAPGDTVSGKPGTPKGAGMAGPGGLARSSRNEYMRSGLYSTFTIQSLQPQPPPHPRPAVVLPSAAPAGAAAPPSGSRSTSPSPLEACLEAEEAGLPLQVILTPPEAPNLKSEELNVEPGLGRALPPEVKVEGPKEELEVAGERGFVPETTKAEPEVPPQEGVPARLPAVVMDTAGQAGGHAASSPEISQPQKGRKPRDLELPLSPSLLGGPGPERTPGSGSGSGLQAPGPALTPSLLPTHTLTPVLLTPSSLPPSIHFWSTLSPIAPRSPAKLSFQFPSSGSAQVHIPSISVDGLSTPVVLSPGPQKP
# Summary of the method: as §1
# GABPA = biological target: T3, GABPA (Homo sapiens, UniProt Q06546 1-454); conditions: protein: recombinant; tags: N-terminal GST; dsDNA, one strand shown
# T3 sequence: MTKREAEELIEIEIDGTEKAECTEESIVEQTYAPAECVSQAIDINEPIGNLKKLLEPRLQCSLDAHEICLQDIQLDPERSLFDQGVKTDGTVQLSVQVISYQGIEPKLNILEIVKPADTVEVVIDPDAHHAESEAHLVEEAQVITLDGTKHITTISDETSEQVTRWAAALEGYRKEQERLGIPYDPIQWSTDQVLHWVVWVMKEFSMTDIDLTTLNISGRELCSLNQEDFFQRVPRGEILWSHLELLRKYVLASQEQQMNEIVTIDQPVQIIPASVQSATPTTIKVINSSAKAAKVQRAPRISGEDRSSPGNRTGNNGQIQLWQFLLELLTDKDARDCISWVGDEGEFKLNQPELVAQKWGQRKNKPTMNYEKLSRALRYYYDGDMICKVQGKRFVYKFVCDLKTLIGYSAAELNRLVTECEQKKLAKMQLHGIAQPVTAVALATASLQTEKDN
# Summary of the method: as §1
# ERG = biological target: T4, ERG (Homo sapiens, UniProt P11308 1-479); conditions: protein: recombinant; tags: N-terminal GST; dsDNA, one strand shown
# T4 sequence: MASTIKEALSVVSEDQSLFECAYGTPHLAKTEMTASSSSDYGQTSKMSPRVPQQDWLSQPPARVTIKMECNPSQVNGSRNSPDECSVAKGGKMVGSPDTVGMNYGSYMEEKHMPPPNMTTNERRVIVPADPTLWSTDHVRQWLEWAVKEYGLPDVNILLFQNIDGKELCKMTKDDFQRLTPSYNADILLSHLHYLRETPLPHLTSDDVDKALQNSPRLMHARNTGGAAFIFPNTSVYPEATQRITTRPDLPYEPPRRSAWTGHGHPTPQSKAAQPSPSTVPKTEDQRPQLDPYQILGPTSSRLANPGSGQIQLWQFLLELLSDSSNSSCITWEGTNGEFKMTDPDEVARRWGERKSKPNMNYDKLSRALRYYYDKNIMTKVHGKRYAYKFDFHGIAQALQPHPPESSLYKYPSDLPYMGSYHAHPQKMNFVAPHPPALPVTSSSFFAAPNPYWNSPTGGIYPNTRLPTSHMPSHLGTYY
# Summary of the method: as §1
# ELF1 = ELF1 (Homo sapiens, UniProt P32519 1-619); conditions: protein: recombinant; tags: N-terminal GST; dsDNA, one strand shown
# ELF1, sequence (P32519 whole entry): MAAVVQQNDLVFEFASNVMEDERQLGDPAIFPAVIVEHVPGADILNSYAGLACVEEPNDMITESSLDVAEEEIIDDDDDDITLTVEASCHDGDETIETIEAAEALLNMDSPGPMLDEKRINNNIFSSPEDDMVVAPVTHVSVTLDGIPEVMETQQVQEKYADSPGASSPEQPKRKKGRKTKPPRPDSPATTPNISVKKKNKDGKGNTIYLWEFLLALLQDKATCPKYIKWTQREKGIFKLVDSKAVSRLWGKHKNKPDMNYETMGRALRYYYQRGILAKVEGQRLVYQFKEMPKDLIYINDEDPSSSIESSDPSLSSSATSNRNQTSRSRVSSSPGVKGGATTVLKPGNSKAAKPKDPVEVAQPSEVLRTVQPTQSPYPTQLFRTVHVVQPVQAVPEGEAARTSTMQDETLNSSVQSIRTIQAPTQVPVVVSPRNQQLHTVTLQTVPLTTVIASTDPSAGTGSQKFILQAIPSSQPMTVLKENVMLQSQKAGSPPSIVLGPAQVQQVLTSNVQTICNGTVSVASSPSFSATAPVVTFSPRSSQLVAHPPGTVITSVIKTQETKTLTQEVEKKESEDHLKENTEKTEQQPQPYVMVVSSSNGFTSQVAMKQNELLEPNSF
# Summary of the method: as §1
# EHF = biological target: T5, EHF (Homo sapiens, UniProt Q9NZC4 1-300); conditions: protein: recombinant; tags: N-terminal GST; dsDNA, one strand shown
# T5 sequence: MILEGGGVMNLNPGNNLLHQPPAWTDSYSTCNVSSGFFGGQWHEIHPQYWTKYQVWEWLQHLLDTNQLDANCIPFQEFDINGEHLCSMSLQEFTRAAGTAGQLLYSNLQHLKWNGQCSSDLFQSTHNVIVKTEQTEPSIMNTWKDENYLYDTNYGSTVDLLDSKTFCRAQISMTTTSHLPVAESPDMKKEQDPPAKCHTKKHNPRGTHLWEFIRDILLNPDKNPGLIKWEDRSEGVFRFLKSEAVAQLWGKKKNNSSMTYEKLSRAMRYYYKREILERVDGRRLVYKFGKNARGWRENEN
# Summary of the method: as §1
# SPI1 = SPI1 (Homo sapiens, UniProt P17947 1-270); conditions: protein: recombinant; tags: N-terminal GST; dsDNA, one strand shown
# Summary of the method: as §1
# SPIB = SPIB (Homo sapiens, UniProt Q01892 1-262); conditions: protein: recombinant; tags: N-terminal GST; dsDNA, one strand shown
# SPIB, sequence (Q01892 whole entry): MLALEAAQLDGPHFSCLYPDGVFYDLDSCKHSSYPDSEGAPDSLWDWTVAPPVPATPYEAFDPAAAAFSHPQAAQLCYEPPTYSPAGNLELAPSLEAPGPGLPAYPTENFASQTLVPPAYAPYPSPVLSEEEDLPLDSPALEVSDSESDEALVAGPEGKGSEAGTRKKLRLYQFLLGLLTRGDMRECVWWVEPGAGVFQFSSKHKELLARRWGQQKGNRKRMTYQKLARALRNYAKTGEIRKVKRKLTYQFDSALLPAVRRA
# Summary of the method: as §1
# ELK3 = biological target: T6, ELK3 (Homo sapiens, UniProt P41970 1-407); conditions: protein: recombinant; tags: N-terminal GST; dsDNA, one strand shown
# T6 sequence: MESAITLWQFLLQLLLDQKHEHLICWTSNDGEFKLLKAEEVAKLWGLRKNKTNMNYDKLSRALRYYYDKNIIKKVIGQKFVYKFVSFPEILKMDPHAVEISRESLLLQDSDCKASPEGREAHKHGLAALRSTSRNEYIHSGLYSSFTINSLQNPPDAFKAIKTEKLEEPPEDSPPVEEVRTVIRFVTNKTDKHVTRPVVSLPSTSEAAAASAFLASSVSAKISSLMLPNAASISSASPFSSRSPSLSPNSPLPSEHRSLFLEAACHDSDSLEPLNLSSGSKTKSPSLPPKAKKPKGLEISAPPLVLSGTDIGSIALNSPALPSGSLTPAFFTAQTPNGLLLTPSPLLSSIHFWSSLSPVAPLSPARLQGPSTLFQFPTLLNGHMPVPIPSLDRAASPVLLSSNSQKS
# Summary of the method: as §1
# FEV = biological target: T7, FEV (Homo sapiens, UniProt Q99581 1-238); conditions: protein: recombinant; tags: N-terminal GST; dsDNA, one strand shown
# T7 sequence: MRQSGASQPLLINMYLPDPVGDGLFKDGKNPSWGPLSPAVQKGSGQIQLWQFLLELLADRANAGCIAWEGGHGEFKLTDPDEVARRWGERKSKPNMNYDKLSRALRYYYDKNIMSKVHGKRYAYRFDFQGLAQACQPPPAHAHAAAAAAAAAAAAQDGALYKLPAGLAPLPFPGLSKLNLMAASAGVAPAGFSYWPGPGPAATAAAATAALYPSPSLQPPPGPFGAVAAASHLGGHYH
# Summary of the method: as §1
# ETV5 = ETV5 (Homo sapiens, UniProt P41161 1-510); conditions: protein: recombinant; tags: N-terminal GST; dsDNA, one strand shown
# ETV5, sequence (P41161 whole entry): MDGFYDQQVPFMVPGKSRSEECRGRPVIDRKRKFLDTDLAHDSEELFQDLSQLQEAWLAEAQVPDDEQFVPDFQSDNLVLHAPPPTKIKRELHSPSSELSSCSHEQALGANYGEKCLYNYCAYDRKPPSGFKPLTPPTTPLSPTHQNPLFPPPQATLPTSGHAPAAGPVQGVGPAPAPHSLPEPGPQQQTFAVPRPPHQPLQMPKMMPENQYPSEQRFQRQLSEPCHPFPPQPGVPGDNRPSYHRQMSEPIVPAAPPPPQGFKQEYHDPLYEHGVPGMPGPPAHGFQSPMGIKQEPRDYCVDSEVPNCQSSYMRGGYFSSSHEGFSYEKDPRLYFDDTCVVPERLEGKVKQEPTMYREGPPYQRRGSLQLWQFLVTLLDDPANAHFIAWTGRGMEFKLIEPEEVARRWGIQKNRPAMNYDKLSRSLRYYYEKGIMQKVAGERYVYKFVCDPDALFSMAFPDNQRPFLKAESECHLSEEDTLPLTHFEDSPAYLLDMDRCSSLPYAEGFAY
# Summary of the method: as §1
# HSF1 = HSF1 (Homo sapiens, UniProt Q00613 1-529); conditions: protein: recombinant; tags: N-terminal GST; chain copies: 3; dsDNA, one strand shown
# HSF1, sequence (Q00613 whole entry): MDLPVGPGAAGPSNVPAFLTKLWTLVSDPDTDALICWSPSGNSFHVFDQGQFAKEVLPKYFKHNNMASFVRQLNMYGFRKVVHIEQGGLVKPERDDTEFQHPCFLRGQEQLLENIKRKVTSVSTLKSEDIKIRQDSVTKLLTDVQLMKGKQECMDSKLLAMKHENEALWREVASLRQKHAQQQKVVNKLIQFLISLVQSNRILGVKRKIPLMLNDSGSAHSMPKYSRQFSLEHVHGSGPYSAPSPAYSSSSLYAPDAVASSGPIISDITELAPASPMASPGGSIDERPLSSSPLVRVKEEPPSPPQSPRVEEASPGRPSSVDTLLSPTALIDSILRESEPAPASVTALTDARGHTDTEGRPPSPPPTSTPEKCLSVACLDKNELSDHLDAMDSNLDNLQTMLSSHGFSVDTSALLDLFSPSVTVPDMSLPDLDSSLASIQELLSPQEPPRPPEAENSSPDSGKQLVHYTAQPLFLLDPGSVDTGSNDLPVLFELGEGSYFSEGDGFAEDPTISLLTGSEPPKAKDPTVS
# Summary of the method: as §1
# SPIC = biological target: T8, SPIC (Homo sapiens, UniProt Q8N5J4 1-248); conditions: protein: recombinant; tags: N-terminal GST; dsDNA, one strand shown
# T8 sequence: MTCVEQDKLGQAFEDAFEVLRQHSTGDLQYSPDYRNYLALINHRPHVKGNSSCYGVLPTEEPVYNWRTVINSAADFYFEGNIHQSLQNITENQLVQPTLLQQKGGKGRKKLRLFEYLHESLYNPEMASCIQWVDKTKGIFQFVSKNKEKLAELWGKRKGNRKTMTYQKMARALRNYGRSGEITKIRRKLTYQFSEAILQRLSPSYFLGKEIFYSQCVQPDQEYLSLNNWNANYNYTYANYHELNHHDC
# Summary of the method: as §1
# ELF4 = ELF4 (Homo sapiens, UniProt Q99607 1-663); conditions: protein: recombinant; tags: N-terminal GST; dsDNA, one strand shown
# ELF4, sequence (Q99607 whole entry): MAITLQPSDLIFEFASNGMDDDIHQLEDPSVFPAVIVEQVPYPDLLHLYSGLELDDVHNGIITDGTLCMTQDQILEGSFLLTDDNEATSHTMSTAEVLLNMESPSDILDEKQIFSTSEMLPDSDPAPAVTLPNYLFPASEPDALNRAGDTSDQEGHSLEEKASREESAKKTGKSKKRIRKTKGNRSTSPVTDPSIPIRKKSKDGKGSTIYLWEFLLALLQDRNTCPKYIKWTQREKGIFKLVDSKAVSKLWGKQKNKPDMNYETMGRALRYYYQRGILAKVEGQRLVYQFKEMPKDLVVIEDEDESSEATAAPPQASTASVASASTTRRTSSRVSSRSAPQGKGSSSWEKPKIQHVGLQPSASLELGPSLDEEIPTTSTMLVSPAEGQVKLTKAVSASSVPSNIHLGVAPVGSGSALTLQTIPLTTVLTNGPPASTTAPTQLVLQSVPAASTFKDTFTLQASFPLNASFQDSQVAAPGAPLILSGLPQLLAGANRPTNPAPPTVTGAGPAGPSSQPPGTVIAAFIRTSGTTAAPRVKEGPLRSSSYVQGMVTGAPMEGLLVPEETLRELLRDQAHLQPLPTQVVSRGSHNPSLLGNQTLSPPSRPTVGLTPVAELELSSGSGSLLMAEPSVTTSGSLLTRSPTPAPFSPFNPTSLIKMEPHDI
# Summary of the method: as §1
# ELK4 = biological target: T9, ELK4 (Homo sapiens, UniProt P28324-2 1-405); conditions: protein: recombinant; tags: N-terminal GST; dsDNA, one strand shown
# T9 sequence: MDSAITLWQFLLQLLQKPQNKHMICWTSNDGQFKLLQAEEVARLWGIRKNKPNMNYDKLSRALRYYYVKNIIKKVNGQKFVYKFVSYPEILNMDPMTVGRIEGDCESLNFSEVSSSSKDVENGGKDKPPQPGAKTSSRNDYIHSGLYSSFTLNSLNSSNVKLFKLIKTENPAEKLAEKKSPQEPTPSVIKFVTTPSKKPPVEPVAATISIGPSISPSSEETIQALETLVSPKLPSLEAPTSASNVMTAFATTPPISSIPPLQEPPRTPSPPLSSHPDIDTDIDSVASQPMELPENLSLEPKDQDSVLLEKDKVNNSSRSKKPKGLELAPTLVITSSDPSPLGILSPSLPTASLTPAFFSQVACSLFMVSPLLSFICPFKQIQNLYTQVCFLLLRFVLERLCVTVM
# Summary of the method: as §1
# ETV2 = biological target: T10, ETV2 (Homo sapiens, UniProt O00321 1-342); conditions: protein: recombinant; tags: N-terminal GST; dsDNA, one strand shown
# T10 sequence: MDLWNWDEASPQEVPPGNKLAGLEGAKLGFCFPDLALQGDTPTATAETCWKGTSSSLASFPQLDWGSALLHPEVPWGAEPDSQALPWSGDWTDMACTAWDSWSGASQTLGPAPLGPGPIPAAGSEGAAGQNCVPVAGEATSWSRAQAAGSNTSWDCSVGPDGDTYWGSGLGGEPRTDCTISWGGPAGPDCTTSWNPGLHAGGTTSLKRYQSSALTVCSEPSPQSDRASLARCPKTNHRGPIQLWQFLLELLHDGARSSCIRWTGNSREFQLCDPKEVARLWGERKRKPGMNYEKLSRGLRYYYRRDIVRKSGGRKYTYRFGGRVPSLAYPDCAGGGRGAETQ
# Summary of the method: as §1
# ELF3 = biological target: T11, ELF3 (Homo sapiens, UniProt P78545 1-371); conditions: protein: recombinant; tags: N-terminal GST; dsDNA, one strand shown
# T11 sequence: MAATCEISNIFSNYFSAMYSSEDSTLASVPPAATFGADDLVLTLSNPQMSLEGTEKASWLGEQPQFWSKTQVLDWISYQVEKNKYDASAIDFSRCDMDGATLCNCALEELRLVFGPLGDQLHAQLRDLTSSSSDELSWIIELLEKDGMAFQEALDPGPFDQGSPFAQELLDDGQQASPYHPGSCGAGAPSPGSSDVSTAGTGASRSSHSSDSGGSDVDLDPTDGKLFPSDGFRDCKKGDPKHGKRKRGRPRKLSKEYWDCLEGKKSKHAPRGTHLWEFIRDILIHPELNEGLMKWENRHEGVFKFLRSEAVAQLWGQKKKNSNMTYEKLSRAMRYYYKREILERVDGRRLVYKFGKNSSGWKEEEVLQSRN
# Summary of the method: as §1
# CRX = CRX (Homo sapiens, UniProt O43186 1-299); conditions: protein: recombinant; tags: N-terminal GST; dsDNA, one strand shown
# CRX, sequence (O43186 whole entry): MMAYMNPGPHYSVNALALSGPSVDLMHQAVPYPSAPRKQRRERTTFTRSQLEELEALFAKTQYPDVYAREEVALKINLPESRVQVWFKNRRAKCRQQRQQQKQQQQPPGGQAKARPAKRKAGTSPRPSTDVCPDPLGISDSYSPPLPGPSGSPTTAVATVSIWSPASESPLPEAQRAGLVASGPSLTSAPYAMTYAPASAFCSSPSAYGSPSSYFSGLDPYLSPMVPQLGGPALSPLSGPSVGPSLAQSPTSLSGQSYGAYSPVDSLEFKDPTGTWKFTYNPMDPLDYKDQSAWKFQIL
# Summary of the method: as §1
# ETV1 = ETV1 (Homo sapiens, UniProt P50549 1-477); conditions: protein: recombinant; tags: N-terminal GST; dsDNA, one strand shown
# ETV1, sequence (P50549 whole entry): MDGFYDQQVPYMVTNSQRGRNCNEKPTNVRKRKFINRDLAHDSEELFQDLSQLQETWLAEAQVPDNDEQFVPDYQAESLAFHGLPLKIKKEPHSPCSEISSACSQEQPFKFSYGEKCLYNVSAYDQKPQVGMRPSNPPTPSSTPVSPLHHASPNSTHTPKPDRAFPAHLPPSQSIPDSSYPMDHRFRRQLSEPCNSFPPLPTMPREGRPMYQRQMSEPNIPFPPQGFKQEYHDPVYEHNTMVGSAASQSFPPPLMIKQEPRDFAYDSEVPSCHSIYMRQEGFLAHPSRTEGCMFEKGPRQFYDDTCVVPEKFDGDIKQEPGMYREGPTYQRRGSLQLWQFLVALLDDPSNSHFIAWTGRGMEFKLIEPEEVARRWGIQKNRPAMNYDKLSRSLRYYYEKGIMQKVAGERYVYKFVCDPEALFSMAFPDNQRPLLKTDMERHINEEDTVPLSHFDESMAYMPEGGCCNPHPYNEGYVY
# Summary of the method: as §1
sequence,measurement,setting,value
AAAACC,binding signal,FLI1,"1.12 fold enrichment (6-mer frequency, TF over GST control)"
same,binding signal,ELK1,"1.05 fold enrichment (6-mer frequency, TF over GST control)"
same,binding signal,GABPA,"1.16 fold enrichment (6-mer frequency, TF over GST control)"
same,binding signal,ERG,"1.13 fold enrichment (6-mer frequency, TF over GST control)"
same,binding signal,ELF1,"1.21 fold enrichment (6-mer frequency, TF over GST control)"
same,binding signal,EHF,"1.18 fold enrichment (6-mer frequency, TF over GST control)"
same,binding signal,SPI1,"1.27 fold enrichment (6-mer frequency, TF over GST control)"
same,binding signal,SPIB,"1.19 fold enrichment (6-mer frequency, TF over GST control)"
same,binding signal,ELK3,"1.26 fold enrichment (6-mer frequency, TF over GST control)"
same,binding signal,FEV,"1.24 fold enrichment (6-mer frequency, TF over GST control)"
same,binding signal,ETV5,"1.18 fold enrichment (6-mer frequency, TF over GST control)"
same,binding signal,HSF1,"1.09 fold enrichment (6-mer frequency, TF over GST control)"
same,binding signal,SPIC,"1.15 fold enrichment (6-mer frequency, TF over GST control)"
same,binding signal,ELF4,"1.19 fold enrichment (6-mer frequency, TF over GST control)"
same,binding signal,ELK4,"1.22 fold enrichment (6-mer frequency, TF over GST control)"
same,binding signal,ETV2,"1.15 fold enrichment (6-mer frequency, TF over GST control)"
same,binding signal,ELF3,"1.17 fold enrichment (6-mer frequency, TF over GST control)"
same,binding signal,CRX,"1.19 fold enrichment (6-mer frequency, TF over GST control)"
same,binding signal,ETV1,"1.19 fold enrichment (6-mer frequency, TF over GST control)"
